# Screening data: PubChem BioAssay, National Center for Advancing Translational Sciences (NCATS)
# TRPV1 PAM – enhances activation of the human vanilloid receptor TRPV1. TRPV1-expressing cells, Fluo-8 calcium influx, capsaicin EC20 potentiation. potentiation, % at 8.33 µM. 320,000 tested, 0.02% active. AID 540277; in the data active = potentiation above about 80%; inconclusive = between about 30% and that limit; note: 0% is about no effect
# Target sequence (Q8NER1 whole entry, looked up): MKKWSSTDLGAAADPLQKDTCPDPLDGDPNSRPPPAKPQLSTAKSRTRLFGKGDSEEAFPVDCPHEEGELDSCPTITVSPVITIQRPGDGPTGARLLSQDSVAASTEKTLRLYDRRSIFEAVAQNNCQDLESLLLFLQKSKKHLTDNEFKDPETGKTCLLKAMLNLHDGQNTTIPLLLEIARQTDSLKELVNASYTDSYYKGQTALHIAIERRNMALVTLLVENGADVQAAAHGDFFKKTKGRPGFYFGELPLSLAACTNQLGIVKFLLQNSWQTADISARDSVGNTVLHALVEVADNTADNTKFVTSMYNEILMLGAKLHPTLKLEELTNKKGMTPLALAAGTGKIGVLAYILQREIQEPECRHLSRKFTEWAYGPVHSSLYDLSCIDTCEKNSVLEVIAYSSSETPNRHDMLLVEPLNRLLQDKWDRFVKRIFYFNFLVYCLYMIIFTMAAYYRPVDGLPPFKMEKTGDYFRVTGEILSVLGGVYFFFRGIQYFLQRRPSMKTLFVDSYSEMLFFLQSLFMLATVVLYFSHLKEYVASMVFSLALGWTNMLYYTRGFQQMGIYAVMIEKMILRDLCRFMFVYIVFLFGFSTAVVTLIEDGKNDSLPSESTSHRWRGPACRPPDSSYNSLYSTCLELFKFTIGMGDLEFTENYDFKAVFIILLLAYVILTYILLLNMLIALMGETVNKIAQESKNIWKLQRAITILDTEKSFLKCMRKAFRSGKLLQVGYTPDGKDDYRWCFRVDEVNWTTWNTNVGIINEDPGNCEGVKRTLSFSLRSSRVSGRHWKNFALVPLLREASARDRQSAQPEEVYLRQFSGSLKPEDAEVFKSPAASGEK
#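 Fluo-8 calcium influx in TRPV1-expressing cells, kinetic read (ex 480/em 520 nm). Compound added and read 3 min for agonist activity, followed by capsaicin at EC20 final and 2 min further read for enhancement.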
# D1 antagonist – human D1 dopamine receptor antagonism; P21728; HEK293 TREx D1 cells, calcium flux, dopamine EC80; active compounds read low; activity change, negative = inhibition, % at 10 µM; 360,000 tested, 3.2% active; AID 504652; in the data active = activity change below about -30%; note: % is set by controls: 0 for no effect and ±100 for the full control effect
#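 Antagonism measured as reduced calcium response to an EC80 dopamine addition following 180 s compound pre-read; cells were inducible HEK293 Trex D1 plated overnight at 30 C, read kinetically at 1 cycle/sec.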
# D1 agonist – human D1 receptor agonism; P21728; HEK293 T-REx D1 cells, calcium flux, agonist mode; activation, % at 2 µM; 360,000 tested, 1% active; in the data active = activation above about 30%; note: 0% is about no effect
#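 Tetracycline-induced HEK293 TREx D1 cells, force-coupled to calcium signalling, were dye-loaded with a no-wash calcium kit. Compound was pin-added after a 10 s baseline. Fluorescence was read kinetically at 1 cycle/s for 180 s, with calcium rises flagged as agonism.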
# D1 potentiator – human D1 dopamine receptor positive modulation | 360,000 tested, 0.036% active | potentiation, % at 10 µM | HEK293 TREx D1 cells, calcium flux, dopamine EC20 potentiation | AID 504651 | P21728; in the data active = potentiation above about 30%; note: 0% is about no effect
# TRPV1 agonist – agonists of human vanilloid receptor 1 (TRPV1). Q8NER1. TRPV1-expressing cells, Fluo-8 calcium influx, agonist mode. activation, % at 8.33 µM. 320,000 tested, 0.19% active; in the data active = activation above about 80%; inconclusive = between about 30% and that limit; note: 0% is about no effect
#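 Fluo-8 calcium influx in TRPV1-expressing cells, kinetic read (ex 480/em 520 nm). Compound added and read 3 min for agonist activity, followed by capsaicin at EC20 final and 2 min further read for enhancement.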
# * hit, by the source's call; u = inconclusive; x = not tested or not shown. Shown are actives, neighbours in structure and some others; about 4.2% of the full set was active somewhere.
SMILES,TRPV1 PAM,D1 antagonist,D1 agonist,D1 potentiator,TRPV1 agonist
CS(=O)(=O)N1Cc2ccccc2CC1C(=O)O (stereo not given),21,-43*,3,-9,-1
COc1ccc(Cl)cc1NC(=O)NC1CCCCC1,3,-6,1,9,11
Cc1c(N=Nc2c(-c3ccc([N+](=O)[O-])cc3)[nH]n(C(N)=S)c2=O)cccc1[N+](=O)[O-],5,-28,23,-6,2
CCOc1ccc(C2=NNC(c3cccs3)=Nc3ccc(OC)cc32)cc1OCC,5,6,1,-2,28
CC(=O)OCC(=O)[C@@]12OC(C)(C)O[C@@H]1C[C@H]1[C@@H]3C[C@H](F)C4=CC(=O)C=C[C@]4(C)[C@@]3(F)[C@@H](O)C[C@@]12C,-18,-35*,5,-3,16
Cn1cccc1CNC(=S)Nc1ccccc1F,-6,-8,1,-7,6
Cc1cc(Nc2ccc(C)c(C)c2)n2cnnc2n1,x,0,5,-2,x
COc1ccc(F)cc1CSc1nnnn1-c1ccc(O)cc1,13,-30,5,-12,1
Cc1cc(N/C(=N/S(=O)(=O)c2cc(F)ccc2F)c2ccccc2)n(-c2ccccc2)n1,4,-36*,7,-6,u
CCN(CC)S(=O)(=O)c1ccc(O)c(C(=O)OCC(=O)NC2CCCC2)c1,-26,-66*,0,-9,2
COc1ccccc1C(=O)Nc1cccc(OCc2cc(=O)n3c4c(sc3n2)CCCC4)c1,x,-20,2,-4,x
O=C(Cc1ccccc1)Nc1c(C(=O)N2CCN(c3ccc(F)cc3)CC2)oc2ccccc12,x,-43*,6,-2,x
Cc1ccccc1CNC(=O)c1ccc(Cl)c([N+](=O)[O-])c1,-12,-61*,12,-3,u
O=C(CCc1c[nH]c2ccccc12)NCCc1ccc(Cl)cc1,0,-33*,0,0,80*
Cc1ccc2sc(N(Cc3cccnc3)C(=O)CCS(=O)(=O)c3ccccc3)nc2c1C,x,x,31*,-2,x
CCCCCC[N+](C)(C)CC/C=C1/c2ccccc2Sc2ccc(Cl)cc21,-7,-38*,0,-3,3
OCCNCc1cc(Br)ccc1OCc1ccc(Cl)cc1Cl,9,1,38*,-4,1
COC(=O)c1ccc(NC(=O)c2c(-c3ccccc3)c(-c3ccccc3)nn(C)c2=O)cc1,x,-5,-1,-1,x
CCOC(=O)c1c(C)[nH]c(C)c1S(=O)(=O)N1CCC(C(=O)NCc2ccccc2)CC1,x,-22,0,-4,x
CN(Cc1ccccc1)C(=O)C1CCC(CNS(=O)(=O)c2ccc3c(c2)CCCC(=O)N3)CC1 (stereo not given),x,-22,6,0,x
Cc1nn(-c2nc3ccccc3s2)c(C)c1Oc1ccccc1O,-6,-60*,25,-9,3
Cn1c(C(=O)NN)cc2cc(Oc3ccccc3)ccc21,4,-46*,5,-5,3
Cc1nc(SCc2ccc(Br)cc2)[nH]c(=O)c1C,-5,-41*,3,-18,0
Cc1ccc(C)c(S(=O)(=O)NCCc2csc(-c3ccc(Cl)cc3)n2)c1,x,4,10,2,x
CN1CCN(c2ccc(S(=O)(=O)N3CCCCC3)cc2NC(=O)CSCc2ccccc2)CC1,1,5,1,-1,3
SMILES,TRPV1 PAM,D1 antagonist,D1 agonist,D1 potentiator,TRPV1 agonist
O=C1c2cccc(OCc3ccc(F)cc3)c2CCN1Cc1ccccc1,6,-1,-2,-2,4
CCn1nnc2cc(C(=O)Nc3ccc(OC)cc3)ccc21,x,5,4,-2,x
COc1ccc(NC(=O)Nc2cccc([N+](=O)[O-])c2)cc1Cl,-7,-57*,20,-20,u
Cc1cc(Cl)ccc1NC(=O)c1cccc(NC(=O)N2CCSc3ncccc32)c1,x,-49*,4,-3,x
Cc1cc(N/N=C/c2ccccc2)nc(N2CCOCC2)n1,-13,1,0,8,86*
Cc1ccc(NC(=O)C2CCCN(S(=O)(=O)c3ccc4[nH]c(=O)ccc4c3)C2)cc1Cl (stereo not given),x,-48*,4,-9,x
Cc1ccc(C)c(NC(=O)CSc2nnc(NC(=O)Nc3ccccc3)s2)c1,x,x,2,5,x
